Gli-Sufu antag = Gli-Sufu pathway antagonists, primary screen, luciferase luminescence, Sufu-KO-LIGHT cells, uHTS; Sufu-KO-LIGHT fibroblasts, Gli luciferase reporter luminescence; inhibition, % at 5 µM; actives 0.74% (n = 340,000); AID 588413, 2011;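 active = inhibition above about 55%, limit read from the data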;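 note: 0% = DMSO-treated cells and 100% = wells with medium but no cells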
aDG glyco act = activators of alpha-DG glycosylation, primary screen, uHTS, Pro5-aDG cells, AlphaScreen | alpha-DG glycosylation AlphaScreen (IIH6); 0% Pro5, 100% B10-LARGE cell signal | actives 0.22% (n = 360,000) | AID 624168, 2012 | activation, % at 10 µM;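 active = activation of at least 8% versus controls, or a plate z-score of at least 8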;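 note: Pro5 are CHO cells carrying HIG-tagged alpha-DG that lacks glycosylation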
Env fusion inh = inhibitors of HIV-1 Env-driven cell-cell fusion, primary screen, HeLa-JRFL effector, CEM21 target cells, luciferase. inhibition, % at 12.3 µM. actives 1.1% (n = 360,000). AID 651610, 2012;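 active = mean replicate inhibition score of at least 50 and every replicate individually at or above 50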;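 note: 0% = plate neutral controls and 100% = maraviroc near 300 nM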
COUP-TFII inh = NR2F2 transcriptional activity inhibitors, primary screen, cell-based, luciferase reporter, HEK293T, luminescence. HEK293T NGFI-A luciferase reporter. inhibition, % at 8.6 µM. actives 0.7% (n = 370,000). AID 686940, 2013;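 active = inhibition above a per-plate cutoff, mean inhibition of test wells between control levels plus 3 SD, cut at about 38% in these data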;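 note: cells cotransfected with COUP-TFII expression vector driving the NGFI-A reporter; 0% = median of COUP-TF2 test wells and 100% = reporter-only cells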
GalR3 antagonist = GalR3 antagonists in HEK293 cells, primary screen, cell-based, fluorescence readout; Galanin receptor type 3 (Homo sapiens), O60755; HEK293 GalR3-CNG cAMP membrane potential fluorescence; galR3 body fused to GalR1 C-terminus; inhibition, % at 3 µM; actives 0.44% (n = 360,000);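 active = inhibition above the screen-wide average plus 3 SD, cut at about 13% in these data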;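 note: forskolin and galanin both at EC90 stimulate the cells; cAMP rise reported by CNG channel membrane potential dye signal; 0% = forskolin plus galanin with DMSO and 100% = forskolin alone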
Target sequence (O60755 1-299 limits assumed): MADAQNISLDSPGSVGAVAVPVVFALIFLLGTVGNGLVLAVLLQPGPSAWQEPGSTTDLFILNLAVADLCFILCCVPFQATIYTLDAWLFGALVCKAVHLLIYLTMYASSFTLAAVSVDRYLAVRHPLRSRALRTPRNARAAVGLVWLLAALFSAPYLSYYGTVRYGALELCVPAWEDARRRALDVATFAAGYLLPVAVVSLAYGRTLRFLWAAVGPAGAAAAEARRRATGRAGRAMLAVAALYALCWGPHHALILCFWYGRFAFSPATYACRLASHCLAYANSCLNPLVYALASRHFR
Gal4-VP16 ctr = Gal4-VP16 luciferase reporter inhibitors, counter-screen for COUP-TFII antagonist project, cell-based, luminescence, HEK293 | actives 25% (n = 2,500) | inhibition, % at 8.5 µM | shares compounds with COUP-TFII inh; in the data active = inhibition above about 13%
COUP-TFII conf = NR2F2 transcriptional activity inhibitors, confirmation, cell-based, luciferase reporter, HEK293, triplicate. HEK293 NGFI-A luciferase reporter, luminescence. inhibition, % at 8.5 µM. shares compounds with COUP-TFII inh. actives 45% (n = 2,500);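 active = mean inhibition over three repeats above a set limit taken from the earlier primary screen, cut at about 38% in these data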;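 note: 100% = cells given the luciferase reporter alone without the COUP-TF2 vector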
* = called active by the depositor; . = no result shown; [ ] = dose if it differs, or a comment. An excerpt weighted towards active compounds, which were near 2.1% of everything screened.

SMILES	Gli-Sufu antag	aDG glyco act	Env fusion inh	COUP-TFII inh	GalR3 antagonist	Gal4-VP16 ctr	COUP-TFII conf
Cc1ccc(Nc2nc(-c3ccc(S(=O)(=O)N4CCOCC4)cc3)cs2)cc1	6	0	43	38*	-2	0	18
CCN(CC)CCNC(=O)c1ccc2c(c1NCCO)C(=O)c1ccccc1C2=O	42	0	-35	64*	-4	-4	-5
Clc1ccc2nc(N3CCCCC3)[nH]c2c1	-68	0	-166	-49	9	.	.
COc1ccccc1NC(=O)N[C@@H]1CC[C@@H](CCNC(=O)c2ccc3c(c2)OCO3)O[C@@H]1CO	.	.	11[16.7 µM]	.	.	.	.
CC(C)C#Cc1cnc2c(c1)C(=O)N([C@@H](C)CO)C[C@H](C)[C@H](CN(C)C(=O)Cc1ccccn1)O2	.	.	1[16.7 µM]	.	.	.	.
COc1cccc(C#Cc2cnc3c(c2)C(=O)N([C@H](C)CO)C[C@@H](C)[C@@H](CN(C)C(=O)C2CCOCC2)O3)c1	.	.	-3[16.7 µM]	.	.	.	.
Cc1nn(-c2ccccc2Cl)c(Cl)c1/C=N/Nc1nc2ccccc2s1	86*	0	-6	86*	-2	88*	102*
Cc1ccc(C23CC4CC(CC(C(=O)N5CCN(C)CC5)(C4)C2)C3)cc1	2	0	-2	12	-8	.	.
CCCCCCCc1nc2c(=O)n(C)c3ccccc3c2o1	6	0	-49	0	-5	.	.
CCOC(=O)c1cccc(NS(=O)(=O)c2ccc(NC(C)=O)cc2)c1	16	1	106*	39*	-6	7	22
COC(=O)c1ccc(COC(=O)c2[nH]c(C)c(C(C)=O)c2C)o1	28	5	.	41*	7	-4	25
Cc1noc(C)c1NC(=O)Nc1ccc2c(c1)C(=O)N([C@@H](C)CO)C[C@@H](C)[C@@H](CN(C)C(=O)Nc1ccccc1)OCCCC[C@@H](C)O2	.	.	7[16.7 µM]	.	.	.	.
O=C(Nc1ccc(Cc2ccncc2)cc1)C1CCC(N2C(=O)C3C4C=CC(C4)C3C2=O)CC1 (configuration not stated)	11	1	46	38*	-1	0	6
COc1ccccc1CNc1nc(NCc2ccccc2OC)c2sccc2n1	.	1	6	53*	-6	4	26
CCOC(=O)C1(Cc2ccccc2)CCN(Cc2ccnc3ccccc23)CC1	.	.	.	47*	.	4	39*
Cc1sc2c3ccsc3ccc2[n+]1C	-2	2	2	9	-9	.	.
CN(Cc1cccc(Cl)c1Cl)C(=O)c1cccc(S(=O)(=O)N2CCN(Cc3ccccc3)CC2)c1	47	1	49	42*	0	-3	26
C=C(C(=O)c1ccccc1)C(C)CC(=O)c1ccccc1 (configuration not stated)	-9	2	-12	-10	-2	.	.
COc1ccc(NC(=O)Nc2ccc3c(c2)C(=O)N([C@H](C)CO)C[C@H](C)[C@H](CN(C)C(=O)Nc2ccccc2)OCCCC[C@H](C)O3)cc1	.	.	-19[16.7 µM]	.	.	.	.
CC(C)c1ccc(/C=C2\SC(=S)N(CCC(=O)N3CCCCC3CCO)C2=O)cc1 (configuration not stated)	20	0	56*	41*	-10	-30	10
COCC(=O)N(C)C[C@H]1Oc2ncc(C3=CCCCC3)cc2C(=O)N([C@H](C)CO)C[C@H]1C	.	.	-10[16.7 µM]	.	.	.	.
CCN(CC)S(=O)(=O)c1cccc(NC(=O)Nc2cccc(C(F)(F)F)c2)c1	24	1	118*	39*	-6	-5	13
C[C@H](CO)N1C[C@H](C)[C@@H](CN(C)S(=O)(=O)c2ccccc2)Oc2ccc(NC(=O)Nc3ccccc3)cc2CC1=O	.	.	-11[16.7 µM]	.	.	.	.
Cn1c(=O)cc(OCCCC(=O)Nc2cc(C(F)(F)F)ccn2)c2ccccc21	.	.	.	71*	.	16*	28
O=C(Nc1ccc(N2CCOCC2)nc1)c1ccc(C(F)(F)F)cc1	2	0	26	49*	4	10	35

Assay outcomes as filed in PubChem.
